# A number with no mark means an inactive call. Calls of active or inactive are those of the source. Unless noted, no stated cut-off is given here; in the data, active means inhibition above about 44%; inactive means the rest.
# Key:
# [1] = StAR promoter reporter inhibitors, counter-screen for LRH-1 inverse agonist project, cell-based, luminescence, high throughput (AID 651611; in the data active means inhibition above about 28%); conditions: StAR promoter luciferase reporter counterscreen, at 3.6 µM, stronger effect = higher value
# [2] = biological target: Nuclear receptor subfamily 5 group A member 2 (Homo sapiens) (UniProt O00482); assay: NR5A2 activity suppression in reporter cells – cell-based, luminescence, confirmation (AID 651613; in the data active means inhibition above about 42%;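 further: HEK293T cells co-transfected with LRH-1 and StAR promoter luciferase reporter; 0% = vehicle wells and 100% = parental cells lacking receptor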); conditions: cell-based LRH-1 luciferase reporter, inverse agonism; at 3.6 µM; stronger effect = higher value
# [3] = biological target: Steroidogenic factor 1 (Homo sapiens) (UniProt Q13285); assay: inverse agonism at SF1 nuclear receptor – cell-based, luminescence, high throughput, counter-screen for LRH-1 inverse agonist project (AID 651614); conditions: cell-based SF1 luciferase reporter, at 3.6 µM, stronger effect = higher value;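 further: cells cotransfected with StAR promoter reporter and SF1 expression vector; 0% = vehicle on cells with receptor and 100% = vehicle on cells lacking receptor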
# [4] = compounds suppressing VP16-driven luciferase signal – cell-based, luminescence, high throughput, counter-screen for LRH-1 inverse agonist project (AID 651615; in the data active means inhibition above about 33%); conditions: Gal4-VP16 luciferase reporter cells, at 3.6 µM, stronger effect = higher value
# Sequence of Nuclear receptor subfamily 5 group A member 2 (Homo sapiens) (O00482 whole entry, looked up): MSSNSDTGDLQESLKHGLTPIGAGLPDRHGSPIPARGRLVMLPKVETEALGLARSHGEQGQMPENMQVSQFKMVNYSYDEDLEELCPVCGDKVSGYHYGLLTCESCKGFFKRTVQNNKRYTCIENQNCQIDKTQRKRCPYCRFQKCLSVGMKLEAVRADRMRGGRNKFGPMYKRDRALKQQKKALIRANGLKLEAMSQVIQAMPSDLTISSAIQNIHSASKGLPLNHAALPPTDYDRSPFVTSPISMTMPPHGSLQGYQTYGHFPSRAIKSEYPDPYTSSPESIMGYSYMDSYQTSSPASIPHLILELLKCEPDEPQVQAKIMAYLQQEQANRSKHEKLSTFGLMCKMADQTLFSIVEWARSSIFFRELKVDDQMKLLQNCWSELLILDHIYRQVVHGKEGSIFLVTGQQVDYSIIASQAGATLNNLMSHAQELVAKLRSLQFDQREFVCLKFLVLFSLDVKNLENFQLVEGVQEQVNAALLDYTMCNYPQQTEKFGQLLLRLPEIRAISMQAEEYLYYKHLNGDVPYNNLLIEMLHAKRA
# Sequence of Steroidogenic factor 1 (Homo sapiens) (Q13285 whole entry, looked up, the tested form may be a part): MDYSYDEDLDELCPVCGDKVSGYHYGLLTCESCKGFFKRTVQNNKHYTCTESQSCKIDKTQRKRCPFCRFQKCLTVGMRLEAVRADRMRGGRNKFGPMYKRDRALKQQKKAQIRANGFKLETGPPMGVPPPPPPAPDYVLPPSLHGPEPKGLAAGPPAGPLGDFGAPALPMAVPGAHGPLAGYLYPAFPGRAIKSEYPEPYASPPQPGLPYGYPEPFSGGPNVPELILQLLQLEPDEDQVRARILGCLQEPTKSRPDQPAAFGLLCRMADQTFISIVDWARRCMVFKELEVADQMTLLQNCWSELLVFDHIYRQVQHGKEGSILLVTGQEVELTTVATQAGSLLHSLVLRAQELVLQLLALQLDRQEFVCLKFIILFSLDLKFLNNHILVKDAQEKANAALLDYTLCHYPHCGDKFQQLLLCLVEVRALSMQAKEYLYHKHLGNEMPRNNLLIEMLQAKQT
Structure (SMILES),inhibition [1],inhibition [2],inhibition [3],inhibition [4]
O=C(Nc1ccc2[nH]c(=O)[nH]c2c1)c1ccc([N+](=O)[O-])o1,7.96%,65.1% (active),65.8% (active),-11.8%
O=C(Nc1ccc(Cc2ccncc2)cc1)c1cc(F)c(F)cc1Cl,-0.62%,44.2% (active),37.9%,10.3%
O=C(CSc1nc(=O)n2cc(Cl)ccc2n1)Nc1ccc2c(c1)OCCO2,3.01%,47.8% (active),44.1% (active),-4.83%
COc1ccc(-c2ccc(C(=O)NCc3ccncc3)c3occc23)c(C)c1,29.2% (active),69.7% (active),70.1% (active),46.4% (active)
Cc1ccccc1NC(=S)NCc1ccc2[nH]c3c(c2c1)CCCC3,-0.36%,17.9%,28.9%,9.36%
O=C(Nc1ccccc1Cl)c1ccc([N+](=O)[O-])o1,29.4% (active),63.9% (active),75.9% (active),-5.01%
O=[N+]([O-])c1ccc(/C=N/n2c(CO)nc3ccccc32)s1,16.3%,62.2% (active),59.9% (active),2.51%
CCC(=O)Nc1ccc(NC(=O)CSc2nc3c(c(=O)n(C)c(=O)n3C)n2CC)cc1,34.6% (active),58.8% (active),58.3% (active),-17.8%
Cc1ccc(-c2cc(NC=O)c3ncc(-c4cnn(C)c4)n3c2)cc1,50.1% (active),52% (active),64.3% (active),-13.8%
Cc1ccc(OCCC(=O)OCC(=O)Nc2ccc(N3CCOCC3)cc2)cc1,16.6%,54.8% (active),46.6% (active),-7.59%
CC1CCCC(C)N1C(=O)COC(=O)Cc1ccc(Cl)cc1 (stereo not drawn),-5.45%,51.2% (active),41.8%,0.05%
CCCc1cc(=O)oc2cc(C)cc(OCC(=O)Nc3ccccn3)c12,2.99%,60.1% (active),61.8% (active),3.1%
O=C(CSc1cc(Cl)ccc1Cl)Nc1ccc(N2CCOCC2)cc1,1.91%,63.9% (active),65.3% (active),3.31%
CC(=O)Nc1ccc2nc(NC(=O)c3ccc([N+](=O)[O-])o3)sc2c1,1.53%,53.5% (active),55.8% (active),-32.4%
Cc1ccc(NNC(N)=S)cc1Cl,11.6%,53.4% (active),50.5% (active),1.11%
COc1cc(N)c(Cl)cc1C(=O)OCC(=O)N1c2ccccc2NC(=O)C1(C)C,11.8%,19.4%,11.5%,-12.3%
COc1ccc(CCNC(=O)CN2C(=O)NC3(CCCCC3)C2=O)cc1,11%,53.9% (active),54% (active),-6.08%
O=C(COC(=O)c1cccc(O)c1)Nc1ccc(N2CCOCC2)cc1,13.6%,54.3% (active),54.6% (active),-6.64%
N#CCCn1cc(/C=N/NC(N)=S)c(-c2ccc(-c3ccccc3)cc2)n1,28.7% (active),52% (active),48.6% (active),-9.84%
O=C(COC(=O)CCN1C(=O)C2CC=CCC2C1=O)NCCc1ccccc1 (stereo not drawn),11.9%,40.1%,44.8% (active),3.03%
Cc1ccc(-c2nn3c(C)nnc3s2)cc1NC(=O)c1ccco1,7.12%,63.2% (active),60.7% (active),-12.3%
COc1ccc(-c2c(C)nn3c(NC4CCCC4)cc(C)nc23)cc1OC,25.9%,62.9% (active),54.8% (active),-3.44%
O=[N+]([O-])c1ccc(N2CCCCC2)nc1N1CCCCC1,-13.2%,54.5% (active),51.2% (active),13.4%
CCOC(=O)C1CCCN(S(=O)(=O)c2ccc(S(=O)(=O)N(CC)CC)cc2)C1 (stereo not drawn),18.1%,60.3% (active),54.5% (active),49.5% (active)
CCOC(=O)N1CCc2cc(OC)c(OC)c3c2c1cc1cc(OC)c(OC)cc13,60.1% (active),70.3% (active),67.3% (active),-28.7%
CC1CCCC(C)N1C(=O)COC(=O)CCC1CCCC1 (stereo not drawn),3.25%,51.2% (active),52.9% (active),2.94%

Structure (SMILES),inhibition [1],inhibition [2],inhibition [3],inhibition [4]
S=C(Nc1ccc(Br)cc1)Nc1ccc2c(c1)OCCO2,-74.4%,-51.1%,-27.8%,-71.3%
O=[N+]([O-])c1ccc(N2CCN(Cc3ccccc3)CC2)c2c1no[n+]2[O-],63.5% (active),57.3% (active),63.1% (active),25.3%
CCCc1cc(=O)oc2cc(OCC(=O)N3CCN(C(=O)C4COc5ccccc5O4)CC3)ccc12 (stereo not drawn),8.6%,63.4% (active),55.5% (active),3.04%
O=S(=O)(c1ccc(-c2csc(Nc3ccc(F)cc3)n2)cc1)N1CCCC1,15.5%,66.7% (active),56.4% (active),35.4% (active)
CCOc1ccc(CCNC(=O)COC(=O)c2nc3nc(C)cc(C)n3n2)cc1OCC,9.65%,48.8% (active),38.2%,-0.98%
O=C(CSc1ncnc2c1cnn2-c1ccccc1)Nc1ccc2c(c1)OCO2,11%,55.6% (active),48.5% (active),-7.58%
Cc1cc(-c2nnc(SCC(=O)Nc3cccc(C)c3C)n2N)n[nH]1,5.59%,53.3% (active),48.2% (active),-4.91%
CC(C)[C@H](NC(=O)OCc1ccccc1)C(=O)OCC(=O)Nc1ccc(N2CCOCC2)cc1,10.9%,59.9% (active),59.2% (active),-0.29%
CC1CCC2(CC1)NC(=O)N(CC(=O)Nc1ccc(N3CCOCC3)cc1)C2=O (stereo not drawn),11.8%,45.8% (active),37.4%,-8.77%
COc1ccccc1-n1c(SCC(=O)Nc2ccc(Cl)cc2)nc(O)c(Cc2ccccc2)c1=O,16.2%,55.1% (active),56% (active),0.94%
CC(=O)Nc1cccc(C(=O)OCC(=O)N2CCN(C(=O)COC(=O)c3cccc(NC(C)=O)c3)CC2)c1,21.9%,55.5% (active),47.6% (active),-10.3%
CC(C)C(=O)Nc1ccc(C(=O)CN2C(=O)NC3(CCOc4ccccc43)C2=O)cc1 (stereo not drawn),8.93%,37.1%,36.7%,7.98%
NNC(=O)C(Cc1ccc(O)cc1)N1Cc2ccccc2C1=O (stereo not drawn),-1.94%,20.6%,29.4%,1.55%
CCCC(=O)Nc1sc2c(c1C(=O)Nc1ccccn1)CCCC2,-1.01%,47.1% (active),53.8% (active),5.28%
CCN1C(=O)c2cccc3c(NC(=O)c4cccc(N5C(=O)CCC5=O)c4)ccc1c23,21.9%,51.3% (active),50.1% (active),-48.1%
Cc1cccc(NC(=O)CSc2nc3[nH]ncc3c(=O)[nH]2)c1C,11.6%,56.4% (active),52.2% (active),-4.74%
CCOc1ccc(CCNC(=O)COC(=O)c2cc(=O)[nH]c3ccccc23)cc1OCC,8.79%,53.2% (active),53.2% (active),-8.43%
O=C(Nc1ccc(S(=O)(=O)N2CCOCC2)cc1)c1ccc([N+](=O)[O-])o1,17.6%,57.5% (active),65.2% (active),-5.86%
O=[N+]([O-])c1ccc(N2CCCC2)cc1NC1CC1,0.53%,47.1% (active),47.3% (active),-3.08%
CN(C)c1ccc(CNc2ncnc3sccc23)cc1,2.38%,71% (active),47.9% (active),42.5% (active)
O=C(CSc1nccc(=O)[nH]1)Nc1ccc(N2CCOCC2)cc1,4.42%,61.3% (active),47.8% (active),-3.99%
O=C(c1cc(-c2ccco2)nc2ccccc12)N(Cc1nnc(-c2ccc(Cl)cc2)o1)C1CC1,-6.37%,-5.73%,2.98%,-2.77%
Clc1ccccc1-c1nnc2sc(-c3ccncc3)nn12,15.3%,52.6% (active),50.9% (active),3.81%
Cc1ccc(C(O)(C(=O)NN(C(=O)c2ccccc2)c2ccccc2)c2ccc(C)cc2)cc1,8.63%,65.8% (active),62.9% (active),12.3%
CC(=O)N1CCc2c(sc(NC(=O)Cc3ccccc3)c2C#N)C1,18.4%,64% (active),57.4% (active),-30.8%
O=C(O)c1c[nH]c2c([N+](=O)[O-])cccc2c1=O,10.4%,35.2%,29.6%,5.89%

# Source: PubChem BioAssay
